Laboratory results as given in PubChem BioAssay (NCI).
This is part of a sample that, as a whole, favours compounds with a hit. Of some 83,000 tested, about 20% had one in any assay.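 Growth was measured after 48 h exposure to one concentration of compound in 96-well plates. Values under 10 count as active.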 The source made the active and inactive calls.

What was measured:
Test in all cases: NCI-60 one-dose screen, 48 h (100 = growth as untreated, 0 = no growth, -100 = all killed)
Settings in all cases: 10 µM unless noted
[1] = test system: NCI-H23 lung
[2] = test system: NCI-H322M lung
[3] = test system: HOP-62 NSCLC
[4] = test system: NCI-H460 lung
[5] = test system: HOP-92 NSCLC
[6] = test system: NCI-H522 lung
[7] = test system: A549/ATCC NSCLC
[8] = test system: 786-0 renal
[9] = test system: COLO 205 colon
[10] = test system: DU-145 prostate
[11] = test system: K-562 leukemia
[12] = test system: MALME-3M melanoma
[13] = test system: MDA-MB-231 breast
[14] = test system: RXF 393 renal
[15] = test system: SF-268 CNS
[16] = test system: SF-295 CNS
[17] = test system: SF-539 CNS
[18] = test system: UACC-257 melanoma
[19] = test system: M14 melanoma
[20] = test system: HCT-15 colon

Measured: growth

C[n+]1c2ccccc2nc2ccc(NCCO)cc21
inactive: [1] 90.6% | [2] 88.8% | [3] 98.1% | [4] 86.8% | [5] 30.9% | [6] 92.2% | [7] 86.2% | [8] 80.8% | [9] 68.8% | [10] 97.2% | [11] 68.2% | [12] 101% | [13] 77.2% | [14] 83.2% | [15] 63.7% | [16] 98.5% | [17] 90.8% | [18] 99.2% | [19] 92.8% | [20] 93.8%

Cc1nc(Nc2cn[nH]c2C(=O)Nc2ccc(CN3CCN(C)CC3)cc2)c2ccsc2n1
inactive: [1] 95.5% | [2] 88.1% | [3] 107% | [4] 109% | [5] 90.6% | [6] 72% | [7] 66.9% | [8] 65.1% | [9] 94.1% | [10] 102% | [11] 72.2% | [12] 132% | [13] 82.4% | [14] 61.7% | [15] 88.2% | [16] 118% | [17] 78.4% | [18] 98.3% | [19] 98.9% | [20] 81%

O=C1Nc2ccccc2/C1=C/c1ccc[nH]1
inactive: [1] 84.9% | [2] 88% | [3] 78.8% | [4] 85.9% | [5] 104% | [6] 90.9% | [7] 92.9% | [8] 96.3% | [9] 106% | [10] 101% | [11] 107% | [12] 94.5% | [13] 40.3% | [14] 80.5% | [15] 92.1% | [16] 102% | [17] 86.6% | [18] 96.6% | [19] 89.8% | [20] 42.1%

O=c1oc2ccc(Cl)cc2c(=O)n1-c1ccc(F)cc1F
inactive: [9] 64.9% | [10] 18.7% | [15] 12.3% | [17] 13.2% | [19] 20.3% | [20] 13.5%
active: [1] 7.47% | [2] 3.62% | [3] 4.11% | [4] 7.56% | [5] -22.9% | [6] -23% | [7] 4.94% | [8] 9.41% | [11] 9.99% | [12] -23.8% | [13] 4.44% | [14] 2.26% | [16] -7.12% | [18] -13.1%

Cc1sc2ncnc(Sc3nc4ccccc4[nH]3)c2c1C
inactive: [1] 57%
active: [2] -18.4% | [3] -62.6% | [4] -78.9% | [5] -12.1% | [6] -78.6% | [7] -55.1% | [8] -94.7% | [9] -74.6% | [10] -83.2% | [11] -47.4% | [12] -82.7% | [13] -79.5% | [14] -59.7% | [15] -78.3% | [16] -81.7% | [17] -95.5% | [18] -88.6% | [19] -78.9% | [20] -38%

c1ccc(CNc2nc(Nc3ccccc3)nc3ccccc23)cc1
active: [3] -9% | [5] -2.52% | [12] -7.75% | [14] 2.83% | [16] -61.1%
inactive: [1] 64.6% | [2] 46.5% | [4] 48.2% | [6] 40.7% | [7] 29.6% | [8] 38.5% | [9] 75.1% | [10] 40.5% | [11] 33.6% | [13] 66.8% | [15] 50.7% | [17] 40.2% | [18] 14.4% | [19] 55% | [20] 72.6%

COc1ccc(CSc2nnc(SCC(=O)Nc3ccc(Cl)cc3)s2)cc1
inactive: [1] 80.5% | [2] 65.4% | [3] 89% | [4] 37.6% | [5] 78% | [6] 67.7% | [7] 62.4% | [8] 68.7% | [9] 56.1% | [10] 65.2% | [11] 15.6% | [12] 121% | [13] 72.1% | [14] 104% | [15] 70.5% | [17] 86.6% | [18] 99% | [19] 39.9% | [20] 48.1%
active: [16] -12.6%

O=C(Nc1ccc(C23CC4CC(CC(c5ccccc5)(C4)C2)C3)cc1)c1cccs1
inactive: [1] 71.4% | [2] 92.5% | [3] 119% | [4] 69.9% | [5] 86.5% | [6] 59.9% | [7] 72.9% | [8] 78.7% | [9] 91.4% | [10] 84.7% | [11] 26.5% | [12] 84.5% | [13] 87.5% | [14] 77.5% | [15] 103% | [16] 105% | [17] 92% | [18] 75.4% | [19] 71.1% | [20] 60.2%
